Source: PubChem BioAssay (Tox21)
Inconclusive results are not listed. Active and inactive are the calls of the source. Unless noted, the call rests on the fitted dose curve; in most records, active means well fitted curve in the direction sought with a large enough effect in the repeat runs; inconclusive means weak or mixed curves; inactive means no such curve, though single readings can be large; an effect the other way counts as inactive or inconclusive.

What was measured:
[1] = qHTS RealTime-Glo MT Cell Viability Assay in HEK293 cells - 8 hour (AID 1224887); further: top concentration of the series differs between compounds; nearly all actives have a fitted effect of over 50% in size
Method in brief: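 Viable HEK293 cells reduce a cell-permeant prosubstrate; the product diffuses out and is consumed by NanoLuc in the medium to give light. Compounds went in after a 5 h incubation and plates were read over the treatment course.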

[2] = A CellTox Green Cytotoxicity Assay to monitor cytotoxicity in HEK293 cells - 16 hour (AID 1224888); further: nearly all actives have a fitted effect of over 35% in size
Method in brief: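 Fluorescence intensity, read at 0, 8, 16, 24, 32 and 40 h of compound treatment, reflected dye binding to DNA of dead HEK293 cells; compounds (23 nL, DMSO) were added 5 h after plating cells with reagent.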

[3] = qHTS RealTime-Glo MT Cell Viability Assay in HepG2 cells - 0 hour (AID 1224889); further: nearly all actives have a fitted effect of over 50% in size
Method in brief: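 Tox21 10K library screened in qHTS format on HepG2 cells carrying RealTime-Glo reagents. Compounds were added after a 5 h preincubation, and the luminescent signal from continuous culture was measured repeatedly during 40 h treatment.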

[4] = A CellTox Green Cytotoxicity Assay to monitor cytotoxicity in HepG2 cells - 8 hour (AID 1224890); further: nearly all actives have a fitted effect of over 45% in size
Method in brief: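 Using 1536-well format, dye-containing HepG2 suspension was seeded, allowed 5 h at 37 C/5% CO2, dosed by pintool with compounds, positive and negative controls, and imaged for fluorescence across 40 h.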

[5] = qHTS assay to identify small molecule antagonists of the estrogen receptor alpha (ER-alpha) signaling pathway using the BG1 cell line in the presence of 0.1 nM 17-beta-estradiol - cell viability counter screen (AID 1259241); further: nearly all actives have a fitted effect of over 40% in size
Method in brief: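 Live-cell protease activity (CellTiter-Fluor fluorescence, 30 min) was read in the same wells after VM7Luc4E2 cells had been exposed to compounds with 0.1 nM 17beta-estradiol for 22 hr at 37C.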

[6] = qHTS assay to identify small molecule antagonists of the androgen receptor (AR) signaling pathway using the MDA cell line in the presence of 0.5 nM R1881 - cell viability counter screen (AID 1259242); further: nearly all actives have a fitted effect of over 45% in size
Method in brief: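 Viability of MDA-kb2 cells was multiplexed with the luciferase AR readout; after 16 hr with compounds and R1881 at 0.5 nM final, CellTiter-Fluor fluorescence was recorded.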

[7] = biological target: Androgen receptor (Homo sapiens) (UniProt P10275); experiment: qHTS assay to identify small molecule antagonists of the androgen receptor (AR) signaling pathway using the MDA cell line in the presence of 0.5 nM R1881 (AID 1259243); further: nearly all actives have a fitted effect of over 50% in size
Androgen receptor (Homo sapiens), sequence (P10275 whole entry, looked up): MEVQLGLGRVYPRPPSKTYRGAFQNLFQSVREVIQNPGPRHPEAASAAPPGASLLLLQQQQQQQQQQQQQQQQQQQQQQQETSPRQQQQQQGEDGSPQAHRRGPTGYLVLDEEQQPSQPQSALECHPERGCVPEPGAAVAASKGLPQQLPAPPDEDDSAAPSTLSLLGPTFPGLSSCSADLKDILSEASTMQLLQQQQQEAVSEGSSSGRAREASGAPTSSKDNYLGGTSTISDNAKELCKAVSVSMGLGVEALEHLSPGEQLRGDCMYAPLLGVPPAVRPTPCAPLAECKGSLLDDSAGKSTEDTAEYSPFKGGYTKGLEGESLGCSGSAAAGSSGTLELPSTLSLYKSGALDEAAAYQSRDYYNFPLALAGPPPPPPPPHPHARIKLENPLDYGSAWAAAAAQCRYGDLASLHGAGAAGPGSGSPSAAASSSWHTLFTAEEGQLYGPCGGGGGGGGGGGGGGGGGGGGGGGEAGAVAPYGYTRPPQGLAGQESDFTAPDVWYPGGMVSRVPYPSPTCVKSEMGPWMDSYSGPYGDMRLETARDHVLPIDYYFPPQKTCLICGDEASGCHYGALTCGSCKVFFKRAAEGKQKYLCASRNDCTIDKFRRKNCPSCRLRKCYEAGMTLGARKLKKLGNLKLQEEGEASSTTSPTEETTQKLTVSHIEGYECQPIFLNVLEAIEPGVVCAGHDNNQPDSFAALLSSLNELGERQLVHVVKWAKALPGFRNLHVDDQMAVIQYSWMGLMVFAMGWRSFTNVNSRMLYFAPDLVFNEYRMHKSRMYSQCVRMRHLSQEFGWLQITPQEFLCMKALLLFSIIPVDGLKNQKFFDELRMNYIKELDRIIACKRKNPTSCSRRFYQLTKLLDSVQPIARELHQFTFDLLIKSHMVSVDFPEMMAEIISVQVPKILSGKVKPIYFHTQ
Method in brief: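 Reporter cells cultured without CO2 receive test chemicals, then 0.5 nM R1881 final; after 16 hr at 37C, ONE-Glo is added and light output recorded.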

[8] = qHTS assay to identify small molecule HDAC inhibitors (AID 1259364);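 further: wild-type HCT-116 cells with endogenous class I/II HDAC activity; top concentration of the series differs between compounds; nearly all actives have a fitted effect of over 45% in size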
Method in brief: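 Read-out: luminescence of HDAC-Glo I/II reagent, 30 min RT, reflecting class I/II deacetylase activity in whole HCT-116 cells pre-exposed 2 h to DMSO-dissolved compounds.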

[9] = qHTS assay to identify small molecule HDAC inhibitors - cell viability counter screen (AID 1259365); further: series mostly up to about 92 µM; nearly all actives have a fitted effect of over 50% in size
Method in brief: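 HCT-116 (wild type), 1,500 cells/well, overnight 37C/5% CO2; compound in DMSO 2hr; CellTiter-Glo 30min RT; luminescence read.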

[10] = qHTS assay to identify small molecule agonists of the sonic hedgehog signaling (Shh) pathway - cell viability counter screen (AID 1259366); further: nearly all actives have a fitted effect of over 50% in size
Method in brief: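 CellTiter-Fluor fluorescence read-out, 1 hr at 37C, added after 23hr compound exposure. Cells: 3T3 Gli1-Luc, an NIH/3T3 clone with stably integrated Gli1-Luc reporter, plated 4hr before compound.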

[11] = qHTS assay to identify small molecule antagonists of the sonic hedgehog signaling (Shh) pathway - cell viability counter screen (AID 1259367); further: nearly all actives have a fitted effect of over 55% in size
Method in brief: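 NIH/3T3-derived Gli1-Luc reporter cells (2,000 per well) rested 4 hr at 37 C, then received DMSO compounds plus conditioned medium. After 23 hr of treatment, CellTiter-Fluor was added for 1 hr at 37C and fluorescence read.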

[12] = qHTS assay to identify small molecule agonists of the sonic hedgehog signaling (Shh) pathway (AID 1259368; calls by dose curve;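 further: NIH/3T3-derived 3T3Gli1-Luc cells carrying a stable Gli1-driven firefly luciferase reporter; series mostly up to about 92 µM; nearly all actives have a fitted effect of over 15% in size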)
Method in brief: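 A Gli1 transcriptional response element controlled firefly luciferase in 3T3Gli1-Luc cells. Compounds and a positive control were added 4 hr after plating, and cells were incubated a further 24 hr at 37 C before luminescence detection.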

[13] = qHTS assay to identify small molecule antagonists of the sonic hedgehog signaling (Shh) pathway (AID 1259369; calls by dose curve; further: nearly all actives have a fitted effect of over 45% in size)
Method in brief: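 For antagonist detection, the reporter line received test compounds together with conditioned medium, incubated 24hr at 37 C, 5% CO2, then luminescence was recorded following 30min room-temperature luciferase reagent incubation.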

[14] = biological target: Estrogen receptor beta (Homo sapiens) (UniProt Q92731); experiment: qHTS assay to identify small molecule agonists of the estrogen receptor beta (ER-beta) signaling pathway (AID 1259377; active means well fitted activation curve with a large enough effect in the signal ratio in the repeat runs, not every such curve was filed as active; the % refers to the signal ratio)
Estrogen receptor beta (Homo sapiens), sequence (Q92731 whole entry, looked up): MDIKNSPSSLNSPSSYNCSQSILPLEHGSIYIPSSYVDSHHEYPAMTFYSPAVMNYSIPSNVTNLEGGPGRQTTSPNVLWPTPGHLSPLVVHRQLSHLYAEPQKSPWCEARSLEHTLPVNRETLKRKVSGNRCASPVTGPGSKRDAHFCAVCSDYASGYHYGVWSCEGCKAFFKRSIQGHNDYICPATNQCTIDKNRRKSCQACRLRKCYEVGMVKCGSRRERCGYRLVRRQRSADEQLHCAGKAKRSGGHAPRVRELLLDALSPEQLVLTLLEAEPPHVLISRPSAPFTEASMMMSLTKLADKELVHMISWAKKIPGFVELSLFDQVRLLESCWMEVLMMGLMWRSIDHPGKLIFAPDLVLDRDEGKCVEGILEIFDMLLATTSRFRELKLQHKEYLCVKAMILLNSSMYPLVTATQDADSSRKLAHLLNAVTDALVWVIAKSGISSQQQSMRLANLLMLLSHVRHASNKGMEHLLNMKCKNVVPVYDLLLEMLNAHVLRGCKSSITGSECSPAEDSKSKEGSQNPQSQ
Method in brief: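 Beta-lactamase reporter readout: fluorescence of LiveBLAzer B/G FRET substrate after 2 h at room temperature, following 16 h compound treatment of ER-beta-UAS-bla HEK293T cells at 37C in 2% charcoal-stripped FBS medium.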

[15] = biological target: Estrogen receptor beta (Homo sapiens) (UniProt Q92731); experiment: qHTS assay to identify small molecule antagonists of the estrogen receptor beta (ER-beta) signaling pathway (AID 1259378; active means well fitted inhibition curve with a large enough effect in the signal ratio in the repeat runs, not every such curve was filed as active; the % refers to the signal ratio)
Method in brief: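 ER-beta-UAS-bla HEK293T (GripTite) cells in 2% charcoal-stripped FBS medium were preincubated 6 hr at 37C, dosed with compound, then stimulated with 1 nM E2 (final) for 16 hr; beta-lactamase reporter read by B/G FRET fluorescence after 2 hr substrate loading.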

[16] = qHTS assay to identify small molecule agonists of the androgen receptor (AR) signaling pathway in the presence of an antagonist - cell viability counter screen (AID 1259379);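 further: MDA-kb2 human breast cancer cells carrying an MMTV luciferase reporter; series mostly up to about 92 µM; nearly all actives have a fitted effect of over 25% in size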
Method in brief: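 Seed MDA-kb2 at 3,000 cells/well; incubate 5 hr, 37C, 0% CO2. Add nilutamide to 3.0uM final, then pin compounds at 15 concentrations. Incubate 16 hr. Add CellTiter-Fluor at 15 hr, read fluorescence after 1 hr.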

[17] = biological target: Androgen receptor (Homo sapiens) (UniProt P10275); experiment: qHTS assay to identify small molecule agonists of the androgen receptor (AR) signaling pathway in the presence of an antagonist (AID 1259381; calls by dose curve; further: nearly all actives have a fitted effect of over 15% in size)
Method in brief: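 Test compounds at 15 concentrations were incubated for 16hr with MDA-kb2 reporter cells in presence of 3.0uM nilutamide (final). Signal: ONE-Glo luciferase luminescence.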

[18] = biological target: Estrogen receptor (Homo sapiens) (UniProt P03372); experiment: qHTS assay to identify small molecule antagonists of the estrogen receptor alpha (ER-alpha) signaling pathway using the BG1 cell line in the presence of 0.1 nM 17-beta-estradiol (AID 1259244); further: nearly all actives have a fitted effect of over 50% in size
Estrogen receptor (Homo sapiens), sequence (P03372 whole entry, looked up): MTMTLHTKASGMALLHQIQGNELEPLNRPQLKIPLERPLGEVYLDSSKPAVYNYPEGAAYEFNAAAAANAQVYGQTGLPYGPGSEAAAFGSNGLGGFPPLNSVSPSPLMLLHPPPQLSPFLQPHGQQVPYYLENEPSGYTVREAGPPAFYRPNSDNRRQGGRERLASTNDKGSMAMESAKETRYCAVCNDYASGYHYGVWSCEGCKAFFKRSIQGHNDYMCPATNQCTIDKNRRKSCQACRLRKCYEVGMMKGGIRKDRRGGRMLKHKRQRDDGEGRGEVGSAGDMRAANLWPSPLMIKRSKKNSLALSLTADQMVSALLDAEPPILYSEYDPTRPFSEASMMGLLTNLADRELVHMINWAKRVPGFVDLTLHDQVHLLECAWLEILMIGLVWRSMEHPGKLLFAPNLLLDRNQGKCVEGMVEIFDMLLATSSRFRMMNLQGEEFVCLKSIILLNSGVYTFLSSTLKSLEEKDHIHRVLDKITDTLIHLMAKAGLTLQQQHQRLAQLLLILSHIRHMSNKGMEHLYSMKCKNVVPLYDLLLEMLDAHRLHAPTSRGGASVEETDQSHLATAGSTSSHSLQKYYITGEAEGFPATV
Method in brief: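 Estradiol at 0.1 nM (final) stimulates the endogenous ER-alpha of VM7Luc4E2 cells carrying an ERE-driven luciferase; compounds are co-incubated 22 h at 37C and luciferase output quantified by luminescence.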

[19] = qHTS assay to identify small molecule phospholipidosis (PLD) inducers (AID 1259344; active means well fitted curve in the direction sought with a large enough effect; an effect the other way counts as inactive or inconclusive)
Method in brief: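 HepG2 cells on collagen I, attached 4 h at 37 C, were co-treated with compound and LipidTOX Red dye for 24 h at 37 C, then fixed with paraformaldehyde plus Hoechst 33342 and imaged by high-content microscopy for phospholipid accumulation.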

[20] = qHTS assay to identify small molecule agonists of the estrogen receptor beta (ER-beta) signaling pathway - cell viability counter screen (AID 1259380); further: nearly all actives have a fitted effect of over 30% in size
Method in brief: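 CellTiter-Glo read, 30 min RT, same wells as bla assay; cells ER-beta-UAS-bla HEK293T; 16 hr compound, 37C; medium 2% charcoal-stripped FBS.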
On the % scale 0 is the no-effect control and ±100 the full control effect.

COc1ccc(CCO)cc1
inactive: Potency [1] | Potency [2] | Potency [3] | Potency [4] | outcome [5] | outcome [6] | Potency [7] | Potency [8] | outcome [9] | outcome [10] | outcome [11] | outcome [12] | Potency [13] | Potency [14] | Potency [15] | outcome [16] | outcome [17]

O=C(O)CNC(=O)CNC(=O)CNC(=O)CSC(=O)c1ccccc1
inactive: Potency [1] | Potency [2] | Potency [3] | Potency [4] | outcome [5] | outcome [6] | outcome [18] | PLD induction [19] 1.13% [at 7.66 µM] | Potency [8] | outcome [9] | outcome [10] | outcome [11] | outcome [12] | Potency [13] | Potency [14] | Potency [15] | outcome [16] | outcome [20]

CC(=O)OCC(=O)Nc1cc(C#N)cc(NC(=O)COC(C)=O)c1Cl
inactive: Potency [1] | Potency [2] | Potency [3] | Potency [4] | outcome [5] | outcome [6] | outcome [18] | PLD induction [19] -3.87% [at 7.66 µM] | Potency [8] | outcome [9] | outcome [10] | outcome [11] | outcome [12] | Potency [13] | Potency [14] | Potency [15] | outcome [16] | outcome [20]

CN(C)CCOC(=O)C(c1ccccc1)C1(O)CCCC1 (stereo unspecified)
inactive: Potency [1] | Potency [2] | Potency [3] | Potency [4] | outcome [5] | outcome [6] | outcome [18] | outcome [19] | outcome [9] | outcome [10] | outcome [11] | outcome [12] | Potency [13] | Potency [14] | Potency [15] | outcome [16]

CC1=C(C(=O)O)N2C(=O)[C@@H](NC(=O)[C@H](N)C3=CCC=CC3)[C@H]2SC1
inactive: Potency [1] | Potency [2] | Potency [3] | Potency [4] | outcome [5] | outcome [6] | outcome [18] | PLD induction [19] 0.229% [at 7.66 µM] | Potency [8] | outcome [9] | outcome [10] | outcome [11] | outcome [12] | Potency [13] | Potency [14] | outcome [16]

CC(C)Cn1cnc2c1c(=O)n(C)c(=O)n2C
inactive: Potency [1] | Potency [2] | Potency [3] | Potency [4] | outcome [5] | outcome [6] | outcome [18] | outcome [19] | Potency [8] | outcome [9] | outcome [10] | outcome [11] | outcome [12] | Potency [13] | Potency [15] | outcome [16]

CC(=O)CC(=O)OC(C)(C)C
inactive: Potency [1] | Potency [2] | Potency [3] | Potency [4] | outcome [5] | outcome [6] | Potency [7] | outcome [18] | Potency [8] | outcome [9] | outcome [10] | outcome [11] | outcome [12] | Potency [13] | Potency [14] | Potency [15] | outcome [16] | outcome [17]

C/C=C(\C)C(C)=O
inactive: Potency [1] | Potency [2] | Potency [3] | Potency [4] | outcome [5] | outcome [6] | Potency [7] | outcome [18] | Potency [8] | outcome [9] | outcome [10] | outcome [11] | outcome [12] | Potency [13] | outcome [16] | outcome [20] | outcome [17]

COC(=O)c1ccccc1C(=O)O
inactive: Potency [1] | Potency [2] | Potency [3] | Potency [4] | outcome [5] | outcome [6] | outcome [18] | Potency [8] | outcome [9] | outcome [10] | outcome [11] | outcome [12] | Potency [13] | Potency [14] | Potency [15] | outcome [16] | outcome [20]

CCCCC1CCC(O)CC1 (stereo unspecified)
inactive: Potency [1] | Potency [2] | Potency [3] | Potency [4] | outcome [5] | outcome [6] | Potency [7] | Potency [8] | outcome [9] | outcome [10] | outcome [11] | outcome [12] | Potency [13] | outcome [16] | outcome [20] | outcome [17]

CC(Oc1cc(Cl)ccc1Cl)C(=O)O (stereo unspecified)
inactive: Potency [1] | Potency [2] | Potency [3] | Potency [4] | outcome [5] | outcome [6] | Potency [7] | Potency [8] | outcome [9] | outcome [10] | outcome [11] | outcome [12] | Potency [13] | Potency [14] | Potency [15] | outcome [16] | outcome [20] | outcome [17]

CC(C)C1OCCN1CCOC(=O)NCCCCCCNC(=O)OCCN1CCOC1C(C)C (stereo unspecified)
inactive: Potency [1] | Potency [2] | Potency [3] | Potency [4] | outcome [5] | outcome [6] | Potency [7] | outcome [18] | Potency [8] | outcome [9] | outcome [10] | outcome [11] | outcome [12] | Potency [13] | Potency [14] | Potency [15] | outcome [16] | outcome [17]

CC1(C)O[C@H]2CC(=O)OC[C@]23[C@H]2CC[C@@]4(C)[C@H](c5ccoc5)OC(=O)[C@H]5O[C@]54[C@]2(C)C(=O)C[C@@H]13
inactive: Potency [1] | Potency [2] | Potency [3] | Potency [4] | outcome [5] | outcome [6] | outcome [18] | outcome [19] | Potency [8] | outcome [9] | outcome [10] | outcome [11] | outcome [12] | Potency [13] | Potency [14] | Potency [15] | outcome [16] | outcome [20]

O=C(Cl)c1ccccc1[N+](=O)[O-]
inactive: Potency [1] | Potency [2] | Potency [3] | Potency [4] | outcome [5] | outcome [6] | Potency [7] | Potency [8] | outcome [9] | outcome [10] | outcome [11] | outcome [12] | Potency [13] | Potency [14] | Potency [15] | outcome [16] | outcome [20] | outcome [17]
